Screens: PubChem, National Center for Advancing Translational Sciences (NCATS)
Only some compounds are listed: those with a hit (about 2% of all), similar ones and a draw of the others.
S-ASM inh = human S-ASM enzyme inhibition; placental ASM, HMU-PC fluorogenic substrate, 60 min; Potency, µM (series often up to 57.5 µM), without a hit: top-dose activity change, negative = inhibition, hits mostly inhibitors; 340,000 tested, 0.006% active; AID 504937
Target sequence (P17405 47-631 limits assumed): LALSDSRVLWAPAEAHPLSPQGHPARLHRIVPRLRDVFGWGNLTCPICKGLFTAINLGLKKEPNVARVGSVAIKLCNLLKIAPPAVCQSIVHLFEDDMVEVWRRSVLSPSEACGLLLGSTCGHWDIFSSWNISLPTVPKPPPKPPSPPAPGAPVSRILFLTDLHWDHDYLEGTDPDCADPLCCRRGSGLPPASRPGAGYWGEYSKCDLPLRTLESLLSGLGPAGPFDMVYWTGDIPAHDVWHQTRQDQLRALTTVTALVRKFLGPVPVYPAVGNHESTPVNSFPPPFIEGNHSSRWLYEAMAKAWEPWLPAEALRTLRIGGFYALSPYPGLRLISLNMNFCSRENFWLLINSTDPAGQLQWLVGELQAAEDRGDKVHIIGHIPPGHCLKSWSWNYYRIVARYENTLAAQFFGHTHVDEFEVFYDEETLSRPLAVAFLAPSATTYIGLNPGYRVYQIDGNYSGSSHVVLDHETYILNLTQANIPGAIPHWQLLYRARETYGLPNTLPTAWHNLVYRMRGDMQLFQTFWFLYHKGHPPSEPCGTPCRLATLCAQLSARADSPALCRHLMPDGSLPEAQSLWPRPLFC
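Human placenta-derived ASM preincubated with compound 10 min at room temperature, then reacted with 9 uM (final) fluorogenic HMU-PC substrate for 60 min at 37 C. Stop solution raises pH to 10; fluorescence read at Ex 386/Em 447 nm.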
Abeta yeast res = restores growth of yeast expressing A-beta42 peptide; yeast expressing A-beta42, growth rescue, OD600, 48 h; response scale: 0% DMSO, 100% iron-clioquinol control; Potency, µM (titrated, usually from 46.1 µM), most hits filed as activators; 410,000 tested, 0.063% active; further: nearly all actives have a fitted effect of over 55% in size
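Growth rescue measured by 600 nm absorbance after 48 h yeast culture at 30 C with compound. Values normalized between DMSO and an equimolar ferric chloride plus clioquinol control.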
aSyn rescue = inhibitors of alpha-synuclein toxicity in yeast | Yeast expressing alpha-synuclein, growth rescue, BacTiter-Glo, 24 h | Potency, µM (doses to about 46.1 µM), inactives show at the highest dose growth rescue (activation), actives largely listed as activators | 370,000 tested, 0.14% active | AID 652106; further: % of control where 0% means no effect; nearly all actives have a fitted effect of over 65% in size
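Screening used galactose-induced yeast with toxic alpha-synuclein levels, exposed to compound for 24 hr at 30 deg C. Cell growth, read with BacTiter-Glo luminescence, gave the measured signal.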
Rango dissoc inh = inhibition of RanGTP-driven Rango-importin beta dissociation; 340,000 tested, 0.071% active; Biochemical FRET Rango-importin beta, RanGTP-induced dissociation; Potency, µM (titrated, usually from 46.1 µM), for inactives: top-dose activity change, negative = inhibition; calls by dose curve; further: % of control where 0% means no effect; nearly all actives have a fitted effect of over 45% in size
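Compounds sat 5 min at room temperature with 0.1 uM Rango biosensor plus 0.25 uM importin beta, then FRET pre-read. RanGTP-RCC1 (0.6 uM Ran, 2mM GTP, 0.2 uM RCC1) added for 45 min, and the CFP/YFP post-read measured blocked complex dissociation.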
Rango complex inh = inhibitors of Rango-importin beta complex formation | AID 540263 | Potency, µM (titrated, usually from 92.2 µM), for inactives: at the highest dose inhibition of complex formation | Q14974 | 340,000 tested, 0.031% active | Rango CFP/YFP FRET sensor + importin beta, 45 min; calls by dose curve;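 further: 0% = DMSO wells and 100% = buffer wells lacking importin beta; nearly all actives have a fitted effect of over 15% in size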
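FRET biosensor Rango (snurportin 1 IBB between N-terminal EYFP and C-terminal Cerulean), 50 nM in PBS/1 mM DTT/0.02% Tween-20/0.1% BSA, preincubated 5 min RT with compound; 0.125 microM importin beta added, 45 min RT, CFP/YFP FRET ratio read.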
TDP43 rescue = rescues yeast growth from TDP-43 toxicity. TDP-43 expressing yeast growth rescue, BacTiter-Glo, 24 h. Potency, µM (series often up to 46.1 µM), inactives show at the top dose growth rescue (activation), actives largely listed as activators. 410,000 tested, 1.8% active; further: % of control where 0% means no effect; nearly all actives have a fitted effect of over 50% in size
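Yeast cells expressing TDP-43 under galactose induction are exposed to compounds for 24 hr at 30 deg C. BacTiter-Glo luminescence measures growth, so protective compounds score as activators.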
* hit, by the source's call; i = inactive; u = inconclusive; x = not tested or not shown; ! = repeats disagree; [ ] = remark or other dose. Unless noted, the call rests on the fitted dose curve; in most records, active means well fitted curve in the direction sought with a large enough effect; inconclusive means small, poorly fitted or top-dose-only effect, or another doubt; inactive means no such curve, though single readings can be large; an effect the other way counts as inactive or inconclusive. Potency means the concentration at half of the fitted maximal effect.

SMILES	S-ASM inh	Abeta yeast res	aSyn rescue	Rango dissoc inh	Rango complex inh	TDP43 rescue
COc1ccc(C(c2c(O)c3ccccc3oc2=O)c2c(C)n(C)n(-c3ccccc3)c2=O)cc1 (stereo not drawn)	5%	i	-1%	9%	2%	22µM*!
COc1ccc(COC(=O)CCNC(=O)c2ccc(Cl)cc2)cc1	0%	i	6%	-16%	u	2%
O=S(=O)(Nc1ccc(-c2nc3ccccc3o2)cc1)c1ccccc1	18%	i	2%	21%	0%	14µM*
O=C1C(Cl)=C(N2CCCCCC2)C(=O)N1c1ccccc1	-6%	i	2%	-12%	u	11µM*
C[C@H](CO)N1C[C@H](C)[C@H](CN(C)C(=O)Cc2ccncc2)Oc2ncc(Br)cc2C1=O	x	i	2%	x	x	4%
Cc1ccc2n1Cc1cnnn1-c1ccccc1-2	x	i	1%	x	x	10µM*
CC1OC(O[C@H]2C[C@@H](O)[C@]3(CO)[C@H]4[C@H](O)C[C@]5(C)[C@@H](C6=CC(=O)OC6)CC[C@]5(O)[C@@H]4CC[C@]3(O)C2)C(O)C(O)C1O (stereo partly drawn)	x	x	0%	x	x	x
Cc1c(C(c2ccccc2Cl)c2c(O)c3ccccc3oc2=O)c(=O)n(-c2ccccc2)n1C (stereo not drawn)	-5%	i	11%	17%	0%	7.9µM*
COC(=O)C1=C(c2ccc(OC(F)(F)F)cc2)C[C@@H]2CC[C@H]1N2C(=O)N1CCCCC1	-13%	i	-22%	2%	3%	35µM*
O=C1/C(=C/c2cc([N+](=O)[O-])ccc2Cl)N2CCC1CC2	-2%	i	4%	5%	4%	18µM*
O=C(Nc1ccc2c(c1)OCCO2)c1cccn(Cc2cccc(F)c2)c1=O	x	i	x	x	x	35µM*
CCCCC[C@H]1CCCCC[C@H](O)C[C@H](O)[C@@H](O)/C=C/C(=O)O1	x	i	8%	x	x	21%
O=[N+]([O-])c1ccc(Cl)c([N+](=O)[O-])c1	-9%	i	3%	17%	0%	11µM*
CC(=O)N1CCN(c2ccc(OC[C@H]3CO[C@](Cn4ccnc4)(c4ccc(Cl)cc4Cl)O3)cc2)CC1	2%	i	5.2µM*!	8%	1%	u
Cc1ccccc1-n1c(/C=C/c2c(C)[nH]c3ccccc23)nc2ccccc2c1=O	x	i	x	x	x	16µM*
CCCC1COC(Cn2cncn2)(c2ccc(Cl)cc2Cl)O1 (stereo not drawn)	7%	u	13%	6%	0%	u
O=C(NCc1ccc(Cl)cc1)C1CCCN(C(=O)c2cnn(-c3ccc(F)cc3)c2-n2cccc2)C1 (stereo not drawn)	x	i	x	x	x	u
CC(=O)N1CCN(c2ccc(OC[C@@H]3CO[C@@](Cn4ccnc4)(c4ccc(Cl)cc4Cl)O3)cc2)CC1	x	x	3.2µM*	x	x	x
CC(C)c1ccc(NC(=O)Nc2nc(C(N)CCc3ccccc3)cs2)cc1 (stereo not drawn)	x	i	-45%	x	x	10%
Cc1cccc(N2CCN(Cc3ccc4c(c3)OCO4)CC2)c1C	0%	i	0%	-16%	1%	-20%
Cc1cc(=O)oc2c(C)c(OC3CCCCC3=O)ccc12 (stereo not drawn)	59%	i	6%	-7%	-2%	u
Cc1ccc(C)c(N2CCN(c3nc4ccc(Cl)cc4n4cnnc34)CC2)c1	x	i	x	x	x	u
CCCc1cc(N2CCN(c3cccc(C)c3C)CC2)n2cnnc2n1	x	i	x	x	x	16µM*
CC12CCC3c4ccc(O)c([N+](=O)[O-])c4CCC3C1CCC2=O (stereo not drawn)	x	i	4%	x	x	u
COc1ccc2c(c1OC)CN(C)CCc1cc3c(cc1C(=O)C2)OCO3	1%	i	1%	1%	1%	u
SMILES	S-ASM inh	Abeta yeast res	aSyn rescue	Rango dissoc inh	Rango complex inh	TDP43 rescue
CN(C)c1c([N+](=O)[O-])cc(N2C(=O)C=CC2=O)cc1[N+](=O)[O-]	-2%	i	-79%	9%	2%	-91%
Cc1c(C(c2ccc(F)cc2)c2c(O)c3ccccc3oc2=O)c(=O)n(-c2ccccc2)n1C (stereo not drawn)	-2%	u	4%	-7%	-4%	u
CC1(C(=O)O)CC12c1ccccc1-c1ccccc12 (stereo not drawn)	3%	i	-20%	u	0%	3.2µM*
CC(C)CN(CC(C)C)C(=O)C1C2c3ccccc3C(c3ccccc32)C1C(=O)O (stereo not drawn)	-1%	i	-9%	1%	0%	11µM*
O=C(Nc1ccc2c(c1)OCO2)c1cccn(Cc2cccc(F)c2)c1=O	x	i	x	x	x	11%
CCc1cc(=O)oc2cc(C)cc(OCC(=O)N3CCC(C(=O)O)(c4ccccc4)CC3)c12	18%	i	6%	-11%	0%	16%
Cc1ccccc1-n1c(/C=C/c2ccc(N(C)C)cc2)nc2ccccc2c1=O	x	i	-5%	x	x	u
O=S(c1ccccc1)c1ccccc1	6%	i	-9%	5%	u	-10%
CC1(c2ccc(Cl)cc2Cl)OCC(Cn2cncn2)O1 (stereo not drawn)	1%	i	9%	-6%	2%	4%
Cn1c(O)c(C2=NNC(c3ccc(Cl)cc3)C2)c(=O)n(C)c1=O (stereo not drawn)	-3%	14µM*	-12%	7%	4%	u
COC(=O)C1CN(C#N)N(c2ccc(Cl)cc2)C12c1ccccc1-c1ccccc12 (stereo not drawn)	-18%	i	3%	4%	0%	16µM*
CCOc1ccc(NS(=O)(=O)c2ccc(Cl)c(N=Nc3c(O)[nH]c(=S)[nH]c3=O)c2)cc1Br	x	i	u	x	x	4%
O=C(c1ccc2c(c1)N(Cc1ccc(F)cc1Cl)C(=O)c1ccccc1S2)N1CCC2(CC1)OCCO2	x	i	x	x	x	18µM*
COC(=O)C1=C(c2ccc(-c3ccccc3)c(F)c2)C[C@@H]2CC[C@H]1N2C(=O)N1CCOCC1	-10%	i	-6%	1%	3%	20µM*
N#Cc1c(Cl)nc(Cl)c2c1CCN(Cc1ccccc1)C2	i	i	2%	5.2µM*[inhibitor]	u	-1%
Cc1cc2oc(=O)cc(-c3ccccc3)c2c(C)c1-c1ccc(CO)cc1	-1%	i	-15%	0%	0%	35µM*
